# Reference: PubChem BioAssay (NCI)
# Compounds without any hit were thinned out: in the full panel of roughly 83,000, 20% have a hit.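 The test compound was applied at a single concentration to cells in 96-well plates for 48 hours, and percent growth was recorded.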 Unmarked numbers belong to inactive results. The source made the active and inactive calls. Rule for the calls: active = growth percent below 10; inactive = the rest.
# Assays:
# Test in all cases: NCI-60 one-dose screen, 48 h (100 = growth as untreated, 0 = no growth, -100 = all killed)
# Settings in all cases: 10 µM unless noted
# [1] = tested on: NCI-H23 lung
# [2] = tested on: NCI-H226 lung
# [3] = tested on: NCI-H322M lung
# [4] = tested on: HOP-62 NSCLC
# [5] = tested on: NCI-H460 lung
# [6] = tested on: HOP-92 NSCLC
# [7] = tested on: NCI-H522 lung
# [8] = tested on: A549/ATCC NSCLC
# [9] = tested on: 786-0 renal
# [10] = tested on: COLO 205 colon
# [11] = tested on: DU-145 prostate
# [12] = tested on: K-562 leukemia
# [13] = tested on: MALME-3M melanoma
# [14] = tested on: MDA-MB-231 breast
# [15] = tested on: RXF 393 renal
# [16] = tested on: SF-268 CNS
# [17] = tested on: SF-295 CNS
# [18] = tested on: SF-539 CNS
# [19] = tested on: UACC-257 melanoma
# [20] = tested on: M14 melanoma
SMILES,growth [1],growth [2],growth [3],growth [4],growth [5],growth [6],growth [7],growth [8],growth [9],growth [10],growth [11],growth [12],growth [13],growth [14],growth [15],growth [16],growth [17],growth [18],growth [19],growth [20]
COc1cc(/C=C/C(=O)c2ccccc2)ccc1Oc1nc(Nc2ccc(F)cc2)nc(N(C)C)n1,46.6%,43%,61.2%,78.4%,18.1%,28.7%,29.6%,52.8%,39.6%,36.2%,53.7%,6.43% (active),41.5%,-4.47% (active),39.4%,42.3%,26.5%,-8.58% (active),21.9%,38.7%
CC1(C)CC[C@]2(C(=O)Nc3ccc(F)cc3)CC[C@]3(C)C(=CCC4[C@@]5(C)C[C@@H](O)[C@H](O)[C@@](C)(CO)C5CC[C@]43C)C2C1 (stereo not given in full),49.8%,25.5%,72.7%,58.6%,30.8%,-1.23% (active),32.8%,28.5%,51.1%,0.244% (active),59.7%,18%,60.7%,27.8%,-6.8% (active),52.6%,26.1%,49.7%,27.7%,46.6%
C/C(=N\N=C\c1cc([N+](=O)[O-])ccc1Cl)c1ccc2c(c1)Nc1ccccc1S2,54.7%,53%,37.3%,15.7%,9.18% (active),54.1%,60.3%,29.3%,21.1%,61.3%,84.2%,57.1%,74.2%,49.9%,62.8%,80.4%,-28% (active),58.1%,81.5%,88.2%
COCOc1cc2c(=O)c(C)c(C(=O)N[C@@H](Cc3ccccc3)C(O)C(=O)NCc3ccccc3)oc2cc1OC (stereo not given in full),30%,-40.2% (active),80.6%,6.54% (active),-9.86% (active),27.8%,-11% (active),51.7%,-0.746% (active),49.5%,57.3%,40.6%,-27.7% (active),25.6%,-17.2% (active),1.19% (active),83.5%,-79.7% (active),30.2%,65.2%
COc1cc(-c2nc3cc(Cl)c(Cl)cc3[nH]2)ccc1OCc1nnc(-c2cccs2)o1,47.4%,54.7%,75.3%,77.8%,38.8%,69%,51.8%,11.7%,85.8%,81.9%,34.7%,54%,18.1%,17.9%,-2.12% (active),68.5%,31.9%,104%,61.2%,41.8%
CCN1C(=O)/C(=N\N=C(/C)c2ccc3c(c2)Nc2ccccc2S3)c2cc(Cl)ccc21,50.4%,66.7%,91.3%,92.9%,63.4%,29.8%,54%,49.8%,75%,89.8%,71.8%,38.2%,35.9%,66.8%,65.9%,43.8%,43.2%,73.3%,25.7%,67.5%
CCCSc1nc(NCCc2c[nH]c3ccccc23)c(C#N)c(-c2ccc(OC)cc2)n1,73.7%,50.7%,89%,64.5%,19%,64.7%,43.8%,53.3%,31.9%,61.3%,62.2%,23.5%,83.1%,41.2%,-17.3% (active),57.4%,29.7%,50.6%,89.8%,63.5%
